FBPA coupling cs = inhibits coupling enzyme system, counter-screen for aldolase hits | coupling enzyme system counterscreen, AmpLite Red fluorescence | 290,000 tested, 0.67% active | activity change, negative = inhibition, % at 58.2 µM, hits read low | AID 2472; in the data active = activity change below about -30%
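Final compound at 57.5 uM, incubated 10 min at RT with coupling enzyme reagent (glyceraldehyde-3-phosphate), then 20 min with substrate and AmpLite Red detection. Fluorescence read at 525/598 nm; tests interference with the coupling assay, not aldolase inhibition.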
gsp agonist = gsp mutant agonism; 340,000 tested, 0.13% active; Potency, µM (doses to about 76.9 µM), most hits filed as activators; gsp mutant cells, cAMP HTRF, 30 min; active = well fitted activation curve with a large enough effect; inconclusive = small, poorly fitted or top-dose-only effect, or another doubt; inactive = no such curve, though single readings can be large or run the other way; cell line not stated here;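 note: phosphodiesterase inhibitor Ro 20-1724 added with compounds to block cAMP breakdown; nearly all actives have a fitted effect of over 60% in size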
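Cells in DMEM/10% FBS with G418 were pretreated with compounds in DMSO plus […] (300 uM stock) for 30 min at 37C. cAMP was measured by HTRF (cAMP-d2 plus anti-cAMP antibody-K) after 30 min at room temperature.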
Giardia kill = kills Giardia lamblia | Giardia lamblia trophozoite viability | activity change, % at 7.66 µM, hits read low | 340,000 tested, 0.15% active | AID 540267; in the data active = activity change below about -80%; inconclusive = between about -30% and that limit;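 note: parasites exposed to compound for two days anaerobically before the ATP read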
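Killing of trophozoites was scored by loss of ATP luminescence after a 48 hrs anaerobic exposure to compounds at 37 deg C, using 100 cells per well.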
RXFP1 ag = agonists of human relaxin receptor RXFP1. Q9HBX9. HEK293T-RXFP1 cAMP TR-FRET, 30 min; response scale: percent of porcine relaxin response, buffer zero. Potency, µM (top dose mostly 57.5 µM), usual class: activators. 370,000 tested, 0.3% active; active = well fitted activation curve with a large enough effect; inconclusive = small, poorly fitted or top-dose-only effect; note: nearly all actives have a fitted effect of over 60% in size
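HEK293T cells stably expressing RXFP1 were pretreated with the PDE4 inhibitor Ro 20174, exposed to compounds for 30 min at 37C, lysed, and cAMP was read by TR-FRET. Data normalized to buffer (basal) and 29 nM porcine relaxin (100%).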
RXFP1 antagonist = blocks the human relaxin receptor RXFP1; Q9HBX9; HEK293-RXFP1, relaxin-stimulated cAMP HTRF, 30 min; stronger effect = lower value; activity change, negative = inhibition, % at 57.5 µM; 350,000 tested, 0.59% active; AID 1259400;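 active = activity change of -60% or lower, but not beyond a set lower limit; inconclusive = change between -60% and -40%, or beyond the set limit; inactive = change above -40%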
gsp antag = antagonists of gsp mutant (McCune-Albright syndrome). gsp-mutant cells, cAMP HTRF, 30 min. Potency, µM (series often up to 76.9 µM), usual class: inhibitors. 340,000 tested, 0.4% active. AID 624288; calls by dose curve; cell line not stated here;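 note: intracellular cAMP measured with PDE inhibitor Ro 20-1724 present during compound exposure; nearly all actives have a fitted effect of over 65% in size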
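Cells, 2000/well, grown 16–24 h in DMEM 10% FBS with 0.5 mg/ml G418, then compounds plus […] (300 uM addition stock), 30 min at 37C. cAMP read by HTRF (cAMP-d2 and anti-cAMP antibody-K in lysis buffer) after 30 min RT.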
Large screens that a line does not name were inactive. Compounds with a hit are over-represented: about 1.6% of the library has one in this group of screens.

CCC1CCCCN1C(=O)c1ccc([N+](=O)[O-])o1 (stereo not given)	Giardia kill -97.0
Cc1cc(C(=O)N/N=C/c2ccc([N+](=O)[O-])s2)c2ccccc2n1	gsp agonist inconclusive, Giardia kill -95.2
Cc1cccc(N2CCN(C(=O)C3CCN(c4ncnc5c4nc4n5CCCCC4)CC3)CC2)c1C	gsp antag inconclusive (no result: FBPA coupling cs)
CSc1ccc(S(=O)(=O)N(C)Cc2ccccc2)cc1	gsp antag 35µM
O=C(NNC(=O)c1ccccc1F)c1ccc(-c2ccc(Cl)cc2)o1	RXFP1 antagonist -87 (no result: FBPA coupling cs)
C[C@H]1Cc2c(COc3ccccc3)nc3c(c2CO1)CN(C(=O)c1ccco1)CC3	none (no result: gsp agonist, Giardia kill, RXFP1 ag, RXFP1 antagonist, gsp antag)
O=C(CCCn1c(=S)[nH]c2ccsc2c1=O)NCc1ccco1	RXFP1 antagonist -78
O=C(N/N=C/c1cccc(O)c1)c1cc(-c2ccc3c(c2)OCO3)n[nH]1	RXFP1 antagonist -69
O=C(CC(=O)N/N=C/c1c(F)cccc1Cl)NCc1ccccc1	FBPA coupling cs -39
CCOC(=O)c1c(/C=N/Nc2ccccc2)c2sc(C)cc2n1C	none (no result: FBPA coupling cs, gsp agonist, Giardia kill, RXFP1 antagonist, gsp antag)
CC1CCCN(C(=O)c2ccc([N+](=O)[O-])o2)C1 (stereo not given)	Giardia kill -84.3
CCN(CC)c1ccc(NC(=O)CCc2nnc3ccc(N4CCCC4)nn23)c(C)c1	gsp antag inconclusive (no result: RXFP1 antagonist)
N#Cc1cc(-c2ccccc2)nn1-c1ccccc1	FBPA coupling cs -41
COc1ccc(C(=O)Nc2nc3ccccc3s2)c(OC)c1	Giardia kill -95
Cc1ccccc1C(=O)N/N=C/c1ccc([N+](=O)[O-])s1	Giardia kill inconclusive
COc1ccc(-c2nc3n(n2)C(c2cccnc2)C(C(N)=O)=C(C)N3)cc1 (stereo not given)	none
Cc1ccc(C(=O)N/C(=C\c2ccc(-c3ccc(Br)cc3)o2)C(=O)NCCCN(C)C)cc1	gsp agonist inconclusive, RXFP1 antagonist -61
CCN(CC)c1ccc(Nc2nc(N3CCOCC3)c3ccccc3n2)cc1	gsp antag 50µM
COc1cccc(CNC(=O)c2cc(S(=O)(=O)N3CCOCC3)cn2C)c1	RXFP1 antagonist -82
O=C1OC(Nc2ncccn2)c2ccccc21 (stereo not given)	none
Cc1ccccc1Cn1c(=O)n(CCCC(=O)NCc2ccco2)c(=O)c2sccc21	gsp agonist inconclusive
Cc1ccc(NC(=O)CNc2ccc(Cl)c(Cl)c2)cc1S(=O)(=O)N(C)C	gsp antag 39.8µM
c1ccc(-c2cnc(CSc3nnc4ccccn34)o2)cc1	FBPA coupling cs -37
CCCSc1cc(NCCOC(C)=O)c([N+](=O)[O-])c2nonc12	FBPA coupling cs -39
N#CCCn1c(SCC(=O)NCC2CCCO2)nc2ccccc21 (stereo not given)	none
Cc1cccc(N2CCN(C(=O)C3CCN(c4ncnc5c4nc4n5CCCCC4)CC3)CC2C)c1 (stereo not given)	RXFP1 antagonist inconclusive, gsp antag 40µM
CSCC[C@H](NC(=O)[C@H](CO)NC(=O)[C@H](Cc1ccc(O)cc1)NC(=O)[C@@H](N)CO)C(=O)N[C@@H](CCC(=O)O)C(=O)N[C@@H](Cc1cnc[nH]1)C(=O)N[C@@H](Cc1ccccc1)C(=O)N[C@@H](CCCNC(=N)N)C(=O)N[C@@H](Cc1c[nH]c2ccccc12)C(=O)NCC(=O)N[C@@H](CCCCN)C(=O)N1CCC[C@H]1C(=O)N[C@H](C(=O)NCC(=O)N[C@@H](CCCCN)C(=O)N[C@@H](CCCCN)C(=O)N[C@@H](CCCNC(=N)N)C(=O)N[C@@H](CCCNC(=N)N)C(=O)N1CCC[C@H]1C(=O)N[C@H](C(=O)N[C@@H](CCCCN)C(=O)N[C@H](C(=O)N[C@@H](Cc1ccc(O)cc1)C(=O)N1CCC[C@H]1C(=O)N[C@@H](CC(N)=O)C(=O)NCC(=O)N[C@@H](C)C(=O)N[C@@H](CCC(=O)O)C(=O)N[C@@H](CC(=O)O)C(=O)N[C@@H](CCC(=O)O)C(=O)N[C@@H](CO)C(=O)N[C@@H](C)C(=O)N[C@@H](CCC(=O)O)C(=O)N[C@@H](C)C(=O)N[C@@H](Cc1ccccc1)C(=O)N1CCC[C@H]1C(=O)N[C@@H](CC(C)C)C(=O)N[C@@H](CCC(=O)O)C(=O)N[C@@H](Cc1ccccc1)C(=O)O)C(C)C)C(C)C)C(C)C	none (no result: gsp agonist, Giardia kill, RXFP1 ag, RXFP1 antagonist, gsp antag)
Cc1ccc(NC(=O)Cc2ccc(Cl)c(Cl)c2)cc1S(=O)(=O)N(C)C	gsp antag inconclusive
Cc1ccc(C(=O)Nc2nc(=O)n(C)s2)cc1	Giardia kill inconclusive, gsp antag 22µM
CCN(CC)CCNc1ncnc2c1[nH]c1ccc(OC)cc12	none (no result: gsp agonist, Giardia kill, RXFP1 antagonist, gsp antag)
Cc1ccnn1CC(=O)N/N=C/c1ccc([N+](=O)[O-])s1	Giardia kill -95.9
CC(NC(=O)/C(C#N)=C/c1ccc(Cl)c([N+](=O)[O-])c1)c1ccccc1 (stereo not given)	RXFP1 antagonist -104
O=C(c1ccc(-c2ccc([N+](=O)[O-])cc2)o1)N1CCCCCCC1	RXFP1 antagonist -71.5 (no result: FBPA coupling cs)
CC(COc1ccccc1)NN (stereo not given)	none (no result: FBPA coupling cs, gsp agonist, Giardia kill, RXFP1 ag, gsp antag)
CCCc1[nH]nc2c1C(c1cc(OC)cc(OC)c1)C(C#N)=C(N)O2 (stereo not given)	none
CNC1=C(N(C(C)=O)c2ccc(Br)cc2)C(=O)c2ccccc2C1=O	FBPA coupling cs -56.5
